KKLEB tox – CF airway cell cytotoxicity counter-screen | KKLEB CF airway cells viability, ATPlite luminescence, overnight; hits give low values; cells stimulated with P. aeruginosa culture filtrate | activity change (cytotoxicity), % at 5 µM | 0.36% of 360,000 active;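 active means corrected activity change at or below -50% at 5 µM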
TWEAK Fn14 block – TWEAK-Fn14 signaling inhibition | TWEAK-stimulated Fn14 reporter cells, luciferase luminescence, 8 h | inhibition, % at 10 µM | 2% of 360,000 active | AID 1159606; in the data active means inhibition above about 50%
LGR2 antag – blocks bursicon-induced cAMP signaling via Drosophila LGR2. HEK293 LGR2, CRE-luciferase, bursicon-stimulated, 4 h. inhibition, % at 9.99 µM. 0.35% of 380,000 active. AID 720647;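 active means drop in luminescence signal, shown as inhibition above about 50% in the replicate tests, limit read from the data, passing the limit was not always enough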;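 further: agonist challenge used bursicon conditioned medium at about half maximal strength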
HIF-2a inh – blocks HIF-2a reporter activity; inhibition, % at 18.8 µM; 0.72% of 360,000 active; 786-0 RCC cells HIF-2a reporter, luciferase luminescence, overnight; AID 624352;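 active means inhibition of the luminescence signal of 40% or more relative to plate controls, in a single-dose primary screen at 18.75 µM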
iPSC survival up – enhancers of human iPSC single-cell survival. hiPSC single-cell survival, ATPlite luminescence; 100% = ROCK inhibitor wells, 0% = DMSO. survival enhancement, % at 20 µM. 0.044% of 360,000 active. AID 602274; in the data active means survival enhancement above about 18%;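 further: cells exposed to compounds for 16 hours before the ATP read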
CF NFkB inh – inhibitors of cystic fibrosis induced NF-kB; KKLEB NF-kB-GFP reporter, PAF-induced, GFP fluorescence overnight; inhibition, % at 5 µM; 0.86% of 360,000 active; AID 588850;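 active means at least 50% inhibition at 5 µM, scaled per plate between neutral and stimulator controls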;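 further: PAF is a Pseudomonas aeruginosa culture filtrate used as stimulus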
Hits are given with their value; i = inactive; ? = inconclusive; nt = no result shown. Sampled rows, rich in hits. Any-hit rate of the full collection: about 2.3%.

SMILES | KKLEB tox | TWEAK Fn14 block | LGR2 antag | HIF-2a inh | iPSC survival up | CF NFkB inh
C[C@H]1CN([C@@H](C)CO)C(=O)Cc2cc(NS(=O)(=O)c3cn(C)cn3)ccc2O[C@H]1CN(C)S(=O)(=O)c1ccc(F)cc1 | nt | nt | i | nt | nt | nt
COc1ccc(C(C)(C)C)cc1NC(=O)CNc1cccc2ccccc12 | i | 58.3 | i | i | i | i
Fc1ccc(-n2nnnc2-c2cnc(-c3cccs3)nc2C(F)(F)F)cc1 | i | 102.1 | nt | i | i | i
CCCCCCn1c(SCCN2CCOCC2)nc2c1c(=O)[nH]c(=O)n2C | i | i | nt | i | 26 | i
CCCCOc1ccc2ccccc2c1C=O | i | i | nt | i | i | i
COCC(=O)N(C)C[C@@H]1Oc2ncc(C#C[C@@H](C)O)cc2C(=O)N([C@@H](C)CO)C[C@@H]1C | nt | nt | i | nt | nt | nt
COc1ccccc1N1CCN(C(=S)Nc2cccc(C)c2)CC1 | i | 63 | i | i | i | i
CC1(Cc2ccc(OC(F)(F)F)cc2)C(=O)Nc2ccc(S(=O)(=O)NC3CCCCC3)cc21 (configuration not stated) | i | 78.1 | ? | i | i | i
O=c1nc(N/N=C/c2c[nH]c3ccccc23)cn[nH]1 | i | i | i | i | i | i
CC(=O)c1ccc2c(c1)OCCOCCOCCOCCOCCO2 | i | 87.4 | i | i | i | i
COc1ccc2c3c([nH]c2c1)[C@H](CO)N(C(=O)Nc1c(C)noc1C)CC31CCN(CC2CCCCC2)CC1 | nt | nt | i | nt | nt | nt
c1ccc(SCc2cn3cccnc3n2)nc1 | i | i | i | i | i | i
CCCCCCCC/C=C\CCCCCCCC(=O)O | i | i | nt | i | i | i
C[C@H](CO)N1C[C@H](C)[C@H](CN(C)C(=O)Cc2cccnc2)Oc2ncc(/C=C/c3ccccc3)cc2C1=O | nt | nt | i | nt | nt | nt
c1coc(-c2nc(-c3ccco3)c(-c3ccco3)nc2-c2ccco2)c1 | i | 80.8 | i | i | i | i
COc1ccc(C(=O)Nc2nnc(-c3ccco3)s2)cc1 | i | 85 | 81 | i | i | i
Cc1ccc2nc(-c3ccc4c(c3)NC(=O)CO4)cn2c1 | i | i | i | i | i | i
COCC(=O)OC1CCn2c1nc1c2C(=O)C(C)=C(NC(C)=O)C1=O (configuration not stated) | -68 | 101 | 86 | i | i | 91
O=C(COc1ccc2c(c1)CCC2)Nc1ccccn1 | i | 96.7 | 74.0 | 59.8 | i | i
C[C@H](NC(=O)C[C@H]1C[C@H]2c3cc(NC(=O)c4cccnc4)ccc3O[C@H]2[C@H](CO)O1)c1ccccc1 | nt | nt | i | nt | nt | nt
CCN(CC)S(=O)(=O)c1ccccc1/C=N\O | i | 62 | i | i | i | i
COc1ccc(N2CCN(C(=O)c3ccc(COc4ccc([N+](=O)[O-])cc4)o3)CC2)cc1 | i | 50.6 | i | i | i | i
Cn1ncc2c(Nc3ccc(O)cc3)nc(Cl)nc21 | i | i | i | i | i | i
Cc1ccc(C(C#N)c2ccc3c(C(F)(F)F)cc(C(F)(F)F)nc3n2)cc1 (configuration not stated) | i | 50 | nt | i | i | i
O=C(CNC(=O)c1ccccc1)c1ccccc1 | i | 50.0 | i | i | i | i
SMILES | KKLEB tox | TWEAK Fn14 block | LGR2 antag | HIF-2a inh | iPSC survival up | CF NFkB inh
COc1ccc(-n2c(N)c(C(=O)NCc3ccco3)c3nc4ccccc4nc32)cc1 | i | 65.6 | nt | i | i | i
CCOC(=O)Cc1nnc(NC(=O)C(CC)Sc2nc(C)cc(C)n2)s1 (configuration not stated) | i | i | i | i | i | i
CCc1nc(C)cn1S(=O)(=O)c1ccc([N+](=O)[O-])cc1 | i | i | i | i | i | i
CC(C)CNc1ncnc2c1ncn2[C@H]1CN(Cc2ccc(-c3ccccc3)cc2)C[C@@H](CO)O1 | i | 51 | i | i | i | i
Cc1ccc(Nc2nc(Cl)nc(N(C)C#N)n2)cc1 | i | 90 | i | i | i | i
COc1ccc(S(=O)(=O)Nc2ccc3c(c2)OCO3)cc1C | i | i | i | i | i | i
COc1cc(/C=N/NC(=O)c2cccc3ccccc23)cc(OC)c1OC | i | i | i | i | i | i
CCOC(=O)c1c2c(n(Cc3ccccc3)c1C)C(=O)C(=O)c1ccccc1-2 | -75 | 104 | 104 | 89 | i | 61
O=C(NCc1ccc(F)cc1)[C@@H]1[C@@H](CO)[C@@H]2Cn3c(cccc3=O)[C@@H]2N1CCC(F)(F)F | nt | nt | i | nt | nt | nt
Cc1cc(C(C)(C)C)oc1C(=O)NCCCNC(=O)c1oc(C(C)(C)C)cc1C | i | 74.1 | nt | i | i | i
CCC(=O)Nc1ccc2nc(C3CC3)n(Cc3ccc(C(C)(C)C)cc3)c(=O)c2c1 | i | 65.8 | i | i | i | i
COc1ccc(Cl)cc1-c1csc(N)n1 | i | i | i | i | i | i
COc1ccc(Nc2ncnc3sc(-c4ccccc4)cc23)cc1OC | i | 51 | i | i | i | i
C[C@H](CO)N1C[C@H](C)[C@H](CN(C)Cc2ccccc2)OCCCC[C@H](C)Oc2ccc(NC(=O)Nc3ccc(C(F)(F)F)cc3)cc2C1=O | nt | nt | i | nt | nt | nt
C[C@@H]1CN([C@@H](C)CO)C(=O)Cc2cc(NC(=O)C3CC3)ccc2O[C@H]1CN(C)Cc1ccc2c(c1)OCO2 | nt | nt | i | nt | nt | nt
CC1CCCCC1NC(=O)COC(=O)c1c2c(nc3ccccc13)/C(=C/c1ccco1)CC2 (configuration not stated) | i | 50 | nt | i | i | i
Cc1ccccc1CS(=O)(=O)c1ccc(C(=O)N2CCC(C)CC2)cc1[N+](=O)[O-] | i | 56 | i | i | i | i
C[C@@H]1CN([C@H](C)CO)C(=O)c2cccc(NC(=O)c3nc4ccccc4s3)c2O[C@H]1CN(C)C(=O)NC1CCCCC1 | nt | nt | i | nt | nt | nt
CNC[C@H]1Oc2ccc(NC(=O)C3CC3)cc2C(=O)N([C@@H](C)CO)C[C@H]1C | nt | nt | i | nt | nt | nt
CC(=O)Oc1ccc2occ(-c3ccccc3)c2c1 | i | 54 | i | i | i | i
CCc1ccccc1NC(=O)CCCSc1nc2ccccc2s1 | i | i | i | i | i | i
O=C(Nc1ccc2[nH]c(=O)[nH]c2c1)c1ccc([N+](=O)[O-])o1 | i | i | i | i | i | i
C[C@@H]1CCCCO[C@H](CN(C)S(=O)(=O)c2cn(C)cn2)[C@H](C)CN([C@H](C)CO)C(=O)c2cc(NS(=O)(=O)c3ccccc3)ccc2O1 | nt | nt | i | nt | nt | nt
O=C(NC(Nc1nc2ccc([N+](=O)[O-])cc2s1)(C(F)(F)F)C(F)(F)F)c1cccnc1 | i | 51 | nt | i | i | 55
